Potency and outcome data for eight compounds are collected here from PubChem BioAssay (Tox21).

The nature of assay [1]: qHTS assay to identify small molecule agonists of the NFkB signaling pathway - cell viability counter screen (AID 1159515; calls by dose curve; note: nearly all actives have a fitted effect of over 55% in size; note: potency is the fitted concentration of half-maximal effect). The method, boiled down: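 Parallel cytotoxicity counter screen in ME-180 cells carrying an NFkB-response-element beta-lactamase reporter, 2,000 cells/well. Compound exposure lasted 5 hr at 37 C, 5% CO2. Cell viability was quantified by CellTiter-Glo luminescence.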
A general note: Quantitative high-throughput screening tests each substance at several concentrations.

Assay [2] in a line: qHTS assay to identify small molecule agonists of the endoplasmic reticulum stress response signaling pathway (AID 1159516; active = well fitted activation curve with a large enough effect in the signal ratio in the repeat runs, not every such curve was filed as active; the % refers to the signal ratio). The method, boiled down: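 Using a HeLa line with an ESRE-driven beta-lactamase gene, agonist activity was measured by FRET substrate fluorescence (460 and 530 nm emission) after cells were treated with compounds for 5 hr at 37 C and 5% CO2.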
Assay [3] can be described thus: qHTS assay to identify small molecule antagonists of the retinoid-related orphan receptor gamma (ROR-gamma) signaling pathway - cell viability counter screen (AID 1159520). Note: nearly all actives have a fitted effect of over 50% in size. Note: potency is the fitted concentration of half-maximal effect. The method, boiled down:
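Cytotoxicity was read from cellular ATP (CellTiter-Glo luminescence) after 16 hr at 37 C with 1 uM doxycycline induction. The inducer was added 2 hr after compound transfer to Tet-on ROR gamma CHO cells.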

The target in assay [4] is Nuclear receptor ROR-gamma (Homo sapiens) (UniProt P51449). The assay can be described thus: qHTS assay to identify small molecule antagonists of the retinoid-related orphan receptor gamma (ROR-gamma) signaling pathway (AID 1159521; note: nearly all actives have a fitted effect of over 50% in size; note: potency is the fitted concentration of half-maximal effect). The method, boiled down: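 Tet-on RORγ CHO cells carrying a ROR response element–luciferase reporter were pretreated with compounds for 2 h, then induced with 1 uM (final) doxycycline hyclate for 16 h at 37 C. Antagonism was read as decreased ONE-Glo luminescence.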

Assay [5] in a line: qHTS assay to identify small molecule agonists of the AP-1 signaling pathway - cell viability counter screen (AID 1159525; calls by dose curve; note: nearly all actives have a fitted effect of over 55% in size; note: potency is the fitted concentration of half-maximal effect). The method, boiled down:
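Intracellular ATP by Cell Titer Glo luminescence (30 min, RT) in the same ME-180 AP-1-bla wells after the 5 h compound exposure at 37 °C. Normalised to tetra n-octyl ammonium bromide and DMSO controls.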

Assay [6] is described as follows: qHTS assay to identify small molecule antagonists of the estrogen related receptor (ERR) signaling pathway from Tox21 library - cell viability counter screen (AID 1224834). Note: nearly all actives have a fitted effect of over 30% in size. Note: potency is the fitted concentration of half-maximal effect. The method, boiled down:
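Compounds in DMSO were pinned onto ERR cells that had been incubated for 6 h, and the plates were held at 37 C for 17.5 h. CellTiter-Fluor reagent was then added and fluorescence was measured after 30 min.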

The target of assay [7] is Luciferin 4-monooxygenase (Photinus pyralis) (UniProt P08659). The assay can be described thus: qHTS assay to identify small molecule inhibitors of firefly luciferase (AID 1224835). Note: nearly all actives have a fitted effect of over 25% in size. Note: potency is the fitted concentration of half-maximal effect. The method, boiled down: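 Inhibition of purified Photinus luciferase is measured by luminescence. Substrate levels (D-luciferin, ATP) sit at their KM values. Each compound is tested in a concentration series.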
Luciferin 4-monooxygenase (Photinus pyralis), sequence (P08659 whole entry, looked up): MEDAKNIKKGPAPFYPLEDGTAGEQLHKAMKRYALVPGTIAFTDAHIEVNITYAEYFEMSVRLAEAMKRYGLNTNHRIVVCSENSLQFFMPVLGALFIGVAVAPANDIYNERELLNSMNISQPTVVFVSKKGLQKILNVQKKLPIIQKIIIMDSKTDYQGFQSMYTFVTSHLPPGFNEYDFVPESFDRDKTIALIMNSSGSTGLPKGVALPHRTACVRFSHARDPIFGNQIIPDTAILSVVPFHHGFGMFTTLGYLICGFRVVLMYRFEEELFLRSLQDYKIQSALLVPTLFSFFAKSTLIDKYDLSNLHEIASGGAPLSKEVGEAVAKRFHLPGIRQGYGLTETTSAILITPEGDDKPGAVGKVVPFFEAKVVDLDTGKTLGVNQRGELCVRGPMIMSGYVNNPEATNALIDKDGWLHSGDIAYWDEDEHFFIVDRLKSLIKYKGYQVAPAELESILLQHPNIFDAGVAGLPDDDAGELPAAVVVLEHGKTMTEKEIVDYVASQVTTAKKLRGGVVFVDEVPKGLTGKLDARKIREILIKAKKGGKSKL

Assay [8] is described as follows: qHTS assay to identify small molecule agonists of the vitamin D receptor (VDR) signaling pathway - cell viability counter screen (AID 743224). Note: nearly all actives have a fitted effect of over 50% in size. Note: potency is the fitted concentration of half-maximal effect. The method, boiled down: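 Compounds were pin-transferred onto VDR-bla cells plated 4 h earlier; following 16 h incubation at 37C, cell viability was quantified by CellTiter-Glo luminescence after 30 min at room temperature.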

Assay [9] in a line: qHTS assay to identify small molecule antagonists of the vitamin D receptor (VDR) signaling pathway - cell viability counter screen (AID 743225). Note: nearly all actives have a fitted effect of over 50% in size. Note: potency is the fitted concentration of half-maximal effect. The method, boiled down:
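VDR-bla HEK 293T cells, 4 h pre-incubation at 37C, then compound plus 1-alpha,25-dihydroxyvitamin D3 (3 nM final) for 16 h. After the beta-lactamase FRET read, CellTiter-Glo was added to the same wells; luminescence after 30 min at room temperature.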

Assay [10] in a line: qHTS assay to identify small molecule agonists of the endoplasmic reticulum stress response signaling pathway - cell viability counter screen (AID 1159517; calls by dose curve; note: nearly all actives have a fitted effect of over 50% in size; note: potency is the fitted concentration of half-maximal effect). The method, boiled down:
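After overnight attachment, ESRE-bla HeLa cells were treated with Tox21 library compounds for 5 hr. CellTiter-Glo luminescence, read 30 min post-addition at room temperature, reported viability.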

Assay [11] is described as follows: qHTS assay to identify small molecule agonists of the AP-1 signaling pathway (AID 1159526; calls by dose curve).
Assay [12] addresses Retinoic acid receptor RXR-alpha (Homo sapiens) (UniProt P19793). Description: qHTS assay to identify small molecule agonists of the RXR signaling pathway (AID 1159527; calls by dose curve; note: nearly all actives have a fitted effect of over 35% in size). The method, boiled down: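 GeneBLAzer RXR-alpha-UAS-bla HEK 293T cells in medium with 2% charcoal-stripped FBS, pre-incubated 5 hr at 37 C, then exposed to compounds 16 hr. Beta-lactamase reporter read by FRET substrate, 2 hr room temperature, 460/530 nm emission.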

A short description of assay [13]: qHTS assay to identify small molecule agonists of the RXR signaling pathway - cell viability counter screen (AID 1159529). Note: nearly all actives have a fitted effect of over 50% in size. Note: potency is the fitted concentration of half-maximal effect. The method, boiled down: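 RXR-alpha-UAS-bla HEK 293T cells in medium with 2% charcoal-stripped FBS were preincubated 5 hr, then exposed to compounds for 16 hr at 37 C. Viability was read as CellTiter-Glo luminescence after 30 min at room temperature.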

A short description of assay [14]: qHTS assay to identify small molecule antagonists of the retinoid acid receptor (RAR) signaling pathway - cell viability counter screen (AID 1159551). Note: nearly all actives have a fitted effect of over 35% in size. Note: potency is the fitted concentration of half-maximal effect. The method, boiled down:
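ATP-based viability, C3RL4 cells, 6 h at 37 C with 1 uM final retinol co-added after compound; luminescence read 30 min post CellTiter-Glo, RT.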

Assay [15] is described as follows: qHTS assay to identify small molecule antagonists of the retinoic acid receptor (RAR) signaling pathway (AID 1159552; note: nearly all actives have a fitted effect of over 50% in size; note: potency is the fitted concentration of half-maximal effect). The method, boiled down: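 RARE-luc C3RL4 cells; cpds + 1 uM (final) retinol, 6 hr, 37 C/5% CO2; luciferase reagent, 30 min RT, luminescence readout. Inhibitors of retinol-driven signal scored.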
Assay [16] can be described thus: qHTS assay to identify small molecule agonists of the retinoic acid receptor (RAR) signaling pathway (AID 1159553). The method, boiled down:
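Quantitative high-throughput format: the Tox21 10K library was tested on C3RL4 RARE-luciferase cells for 6 hr at 37 C and 5% CO2, with luminescence measured after a 30 min room-temperature reagent step.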

Structures are written as SMILES. Values joined by “and” are separate entries in the source; they are usually repeats but may differ in a detail not shown here. Identical values can stand only once. Records with an inconclusive call do not appear. More than one record can exist for a structure, and the calls need not agree. Active and inactive are the calls of the source. Unless noted, calls come from the whole dose curve; as a rule, active = well fitted curve in the direction sought with a large enough effect in the repeat runs; inconclusive = weak or mixed curves; inactive = no such curve, though single readings can be large; an effect the other way counts as inactive or inconclusive.

Retinoic acid receptor RXR-alpha (Homo sapiens), sequence (P19793 whole entry, looked up): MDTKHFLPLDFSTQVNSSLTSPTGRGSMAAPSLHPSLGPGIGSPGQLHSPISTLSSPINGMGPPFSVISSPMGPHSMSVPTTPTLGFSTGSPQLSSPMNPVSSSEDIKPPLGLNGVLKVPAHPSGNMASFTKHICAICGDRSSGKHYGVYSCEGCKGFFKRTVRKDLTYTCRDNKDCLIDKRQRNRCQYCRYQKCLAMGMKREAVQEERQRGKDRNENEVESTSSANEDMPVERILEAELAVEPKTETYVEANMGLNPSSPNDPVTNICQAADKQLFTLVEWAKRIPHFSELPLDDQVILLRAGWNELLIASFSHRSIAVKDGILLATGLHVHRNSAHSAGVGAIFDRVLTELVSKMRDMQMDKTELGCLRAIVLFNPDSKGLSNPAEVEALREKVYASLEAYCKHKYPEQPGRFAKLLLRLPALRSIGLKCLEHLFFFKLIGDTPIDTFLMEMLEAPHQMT

For the compound `O=Nc1ccc(Nc2ccccc2)cc1`, the Potency entry in assay [1] and in assay [5] was “inactive” in each case. In addition, the compound was called inactive in [2]. Besides, the Potency in [3] is 19.4 µM (active) and 15.4 µM (active); in [4] it was 7.74 µM (active) and 10.9 µM (active); in assay [6], 19.4 µM (active) and 24.3 µM (active); in assay [7], 35.8 µM (active) and 39.9 µM (active).
For `CO[Si](OC)(OC)c1ccccc1`, the Potency entry in [8], in assay [9], in assay [1], in [10], in [3] and in assay [5] was “inactive” each time. Moreover, the Potency result in [11], in assay [12], in assay [13], in assay [14], in assay [15] and in assay [16] was “inactive” each time. Further, the Potency result in assay [6] and in [7] was “inactive” throughout.
On to `NCCO`, for which the Potency result in assay [8], in [9], in assay [1], in assay [10], in assay [5] and in [11] was “inactive” each time. Moreover, the Potency result in assay [12], in [13], in assay [14], in assay [15], in assay [16] and in [6] was “inactive” in each case. Also, the Potency entry in assay [7] was “inactive”. Further, the compound was called inactive in [2].
`O=Cc1ccc(Cl)cc1`: the Potency entry in assay [9], in [1], in assay [10], in assay [3], in [4] and in [5] was “inactive” in each case. Also, the Potency result in assay [11], in assay [12], in assay [13], in assay [14], in assay [15] and in [16] was “inactive” in each case. Moreover, the Potency result in [6] and in assay [7] was “inactive” each time.
For `CCC(C)(Oc1ccc(C2(c3ccc(OC(C)(CC)C(=O)O)cc3)CCCCC2)cc1)C(=O)O` (stereo not given), the Potency entry in assay [8], in [9], in assay [1], in assay [10], in assay [3] and in [4] was “inactive” each time. Besides, the Potency entry in [5], in [11], in assay [12], in [13], in [14] and in assay [15] was “inactive” in each case. The Potency result in assay [16], in assay [6] and in [7] was “inactive” throughout.
For the compound `CC(=O)OCC1=C(C(=O)O)N2C(=O)[C@@H](NC(=O)Cc3cccs3)[C@H]2SC1`, the Potency entry in [8], in assay [9], in [1], in assay [10], in assay [5] and in assay [11] was “inactive” each time. Moreover, the Potency result in [12], in [13], in [14], in [15], in assay [16] and in assay [6] was “inactive” throughout. The Potency entry in assay [7] is “inactive”. The result in [2] was inactive.
As to `CCC[C@H](N[C@@H](C)C(=O)N1[C@H](C(=O)O)C[C@@H]2CCCC[C@@H]21)C(=O)OCC`, the Potency entry in [8], in [9], in assay [1], in [10], in assay [3] and in assay [4] was “inactive” throughout. Also, the Potency entry in assay [5], in assay [11], in assay [12], in assay [13], in assay [15] and in assay [16] was “inactive” each time. In addition, the Potency result in assay [6] and in assay [7] was “inactive” throughout.
In the case of `CC(C)CCCCCCc1ccc(O)cc1`, the Potency in [8] was 19.8 µM (active) and 30.9 µM (active); in assay [9], 31.4 µM (active) and 38.9 µM (active); in assay [1], 39.6 µM (active) and 38.9 µM (active); in assay [10], 35.3 µM (active) and 54.9 µM (active); in assay [3], 24.8 µM (active); in [4], 2.48 µM (active). Also, the Potency in assay [5] is 25 µM (active) and 49 µM (active); in assay [13] it was 5.59 µM (active) and 38.9 µM (active); in assay [14], 78.3 µM (active); in assay [15] it was 27.3 µM (active); in [6] it was 7.83 µM (active) and 48.6 µM (active); in assay [7] it was 36.2 µM (active) and inactive. Further, the Potency entry in [16] is “inactive”.
